The values that follow come from PubChem BioAssay AID493168 (National Center for Advancing Translational Sciences (NCATS), 2011).

The target in this assay is Ubiquitin carboxyl-terminal hydrolase 2 (Homo sapiens) (UniProt O75604). Put plainly: Confirmation Assay for Inhibitors of Ubiquitin-specific Protease USP2a Using CHOP2 as the Reporter. Also: nearly all actives have a fitted effect of over 55% in size. The essentials: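 Ub-CHOP2 cleavage coupled to reporter activation was read by fluorescence after 60 min at RT, with 25 nM final Ub-CHOP2 and substrate. Enzyme (10 nM final USP2 core) first sat 30 min with compound; data were normalized to NEM and fitted to concentration-response curves.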
Ubiquitin carboxyl-terminal hydrolase 2 (Homo sapiens), sequence (O75604 whole entry, looked up): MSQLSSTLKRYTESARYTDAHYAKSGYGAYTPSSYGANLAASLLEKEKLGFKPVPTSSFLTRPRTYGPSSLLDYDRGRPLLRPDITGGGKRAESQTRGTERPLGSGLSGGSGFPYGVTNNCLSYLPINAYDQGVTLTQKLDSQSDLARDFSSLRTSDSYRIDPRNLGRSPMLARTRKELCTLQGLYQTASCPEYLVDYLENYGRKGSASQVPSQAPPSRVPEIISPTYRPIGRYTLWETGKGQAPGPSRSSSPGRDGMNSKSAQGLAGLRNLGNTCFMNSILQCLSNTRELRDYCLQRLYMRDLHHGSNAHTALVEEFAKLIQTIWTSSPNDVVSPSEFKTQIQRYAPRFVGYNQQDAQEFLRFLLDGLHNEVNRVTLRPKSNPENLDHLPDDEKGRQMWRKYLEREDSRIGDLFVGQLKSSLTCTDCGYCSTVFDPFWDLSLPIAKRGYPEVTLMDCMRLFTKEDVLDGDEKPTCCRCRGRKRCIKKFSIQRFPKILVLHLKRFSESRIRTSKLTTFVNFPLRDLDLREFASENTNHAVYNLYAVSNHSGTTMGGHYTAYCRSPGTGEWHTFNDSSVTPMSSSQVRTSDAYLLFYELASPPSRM

Inconclusive results are not listed. Entries that show only a call come without a potency. Activity calls are given as the source filed them. Calls follow the shape of the dose curve; as a rule, active = well fitted inhibition curve with a large enough effect; inconclusive = small, poorly fitted or top-dose-only effect, or effect the other way; inactive = flat fitted curve, though single readings scatter.
Potency is read from the fitted curve at half-maximal effect.

Take `COc1ccc(-n2c(SCC(=O)N3CCN(c4ccccc4)CC3)nc3c(c2=O)SCC3)cc1`: the Potency result was “inactive”.

For the compound `CC(OC(=O)c1nsc(Cl)c1Cl)C(=O)NCc1ccco1` (centres undefined), the Potency entry was “inactive”.

`O=C(O)C(Cc1ccccc1)N1C(=O)/C(=C/C=C/c2ccco2)SC1=S` (centres undefined): the Potency was 7.36 µM (active).

On to `CCCn1c(NC(=O)c2ccc(Br)cc2)nc2ccccc21`, for which the Potency entry is “inactive”.

As to `COCc1cc(C)nc(SCC[N+](C)(C)CC(=O)Nc2cccc(C(F)(F)F)c2)c1C#N`, the Potency result is “inactive”.

Turning to `O=C(/C=N/O)NCc1cccnc1`, the Potency result was “inactive”.

Regarding `CCCCn1c(SCC(=O)N2CCC(C)CC2)nc2cc(S(N)(=O)=O)ccc21`, the Potency result was “inactive”.

For `O=C(Nc1cccc(-c2nn[nH]n2)c1)c1ccc(Br)s1`, the Potency was 5.21 µM (active).

On to `CC(CN1CCCCC1)OC(=O)c1ccc(Cl)cc1` (centres undefined), for which the Potency result was “inactive”.

Consider `Cc1nc(NC(C)C)c2cnn(CCc3ccccc3)c2n1`, for which the Potency entry was “inactive”.

Regarding `Cn1c(=O)c2c(nc(CN3CCN(C(=O)c4ccco4)CC3)n2CCCc2ccccc2)n(C)c1=O`, the Potency result is “inactive”.

With `COc1ccc(/C=N\NC(=O)c2cc(O)c(O)c(O)c2)cc1COc1ccc(C(=O)OCC(C)C)cc1`, the Potency is 14.7 µM (active).

`O=[N+]([O-])/C(C(Cl)=C(Cl)Cl)=C(\Sc1ccccc1)N1CCCCC1`: the Potency entry was “inactive”.

Consider `COc1ccccc1C(=O)n1nc(-c2cccnc2)nc1NCc1ccccc1`, for which the Potency is 5.85 µM (active).

On to `CCC/C(O)=C1\C(=O)CC(C)(C)CC1=Nc1ccc(OC)cc1OC`, for which the Potency entry is “inactive”.

Turning to `COCCn1c(SCC(=O)Nc2cc(C)on2)nnc1-c1ccccc1`, the Potency result was “inactive”.

As to `Cc1ccccc1N=C1NC(=O)CS1`, the Potency result is “inactive”.

`NS(=O)(=O)c1cc(C(=O)NC2CCSc3ccccc32)ccc1Cl` (centres undefined): the Potency is 13.1 µM (active).

Turning to `N#Cc1c(Nc2ccc(Cl)cc2)s[nH]c1=O`, the Potency result is “inactive”.

Regarding `CCCCC1NC(C(=O)O)CS1` (centres undefined), the Potency entry is “inactive”.

In the case of `CC1(C(=O)O)Sc2[nH]c(=O)sc2C2c3ccccc3OC(=O)C21` (centres undefined), the Potency entry was “inactive”.

On to `Cc1cccc(Nc2nc(NCc3ccco3)c3ccccc3n2)c1`, for which the Potency entry was “inactive”.

`O=[N+]([O-])c1ccc(Sc2nnnn2-c2ccccc2)c(Cl)c1`: the Potency result is “inactive”.

Regarding `CC(C)c1ccc2c(c1)c(SC(C)(C)C)c(CC(C)(C)C(=O)O)n2Cc1ccc(Cl)cc1`, the Potency is 6.56 µM (active).

For the compound `COc1cc(OC)cc(-c2c(C#Cc3ccsc3)c3cc(-c4ccc(OC)c(OC)c4)ccc3n2C)c1`, the Potency entry is “inactive”.

Take `CCCn1c(C)cc(C)c(C#N)c1=O`: the Potency entry was “inactive”.

Consider `COC1=CCC2([N+](=O)[O-])CN(CCO)CC1([N+](=O)[O-])C2` (centres undefined), for which the Potency result was “inactive”.

Regarding `Cc1cc(NC(=O)CN2C(=O)NC3(CCCCC3C)C2=O)no1` (centres undefined), the Potency result is “inactive”.

`Cc1onc(-c2ccccc2)c1C(=O)N1CCN(C)CC1`: the Potency entry is “inactive”.
